In all, about 360,000 compounds went through this assay and about 3,700 (1%) were called active. The full list was thinned out, with actives kept by preference. Unmarked numbers belong to inactive results. Cut-off read from the data, not from the text of the source: active = activation above about 30%; inactive = the rest.

D(1A) dopamine receptor (Homo sapiens), sequence (P21728 whole entry, looked up): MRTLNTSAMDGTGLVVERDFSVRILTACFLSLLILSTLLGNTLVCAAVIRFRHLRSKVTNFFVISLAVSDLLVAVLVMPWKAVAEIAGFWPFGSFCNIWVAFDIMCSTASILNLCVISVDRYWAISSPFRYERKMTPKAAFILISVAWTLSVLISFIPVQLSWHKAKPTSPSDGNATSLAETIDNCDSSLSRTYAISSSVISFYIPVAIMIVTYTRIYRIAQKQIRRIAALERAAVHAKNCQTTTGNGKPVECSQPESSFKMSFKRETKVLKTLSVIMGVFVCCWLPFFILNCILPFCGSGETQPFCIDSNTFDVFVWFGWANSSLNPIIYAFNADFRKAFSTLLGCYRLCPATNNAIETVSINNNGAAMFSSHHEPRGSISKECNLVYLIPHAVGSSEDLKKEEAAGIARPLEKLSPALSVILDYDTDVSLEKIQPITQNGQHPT

The assay deals with D(1A) dopamine receptor (Homo sapiens) (UniProt P21728). Description: Allosteric Agonists of the Human D1 Dopamine Receptor: qHTS. Note: 0% is about no effect. To be noted: HEK293 T-REx D1 cells, calcium flux, agonist mode; at 2 µM; active compounds read high. The method, boiled down:
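Agonism was scored from calcium flux recorded over 180 s (1 read/s) after pintool compound addition, following a 10-cycle baseline. Cells were inducible force-coupled HEK293 TREx D1, plated overnight at 30 C and loaded with no-wash calcium dye.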
Background: In qHTS, concentration-response curves come from the screen itself.
As for `CC/C(=N\NC(=S)NC(C)C)c1ccc(OC(F)F)cc1`, the activation is 0.526%.

Turning to `COc1cccc(CN(C)CC(O)COC(c2ccccc2)c2ccccc2C)c1` (stereo unspecified), the activation was 5.2%.

Regarding `COc1cccc(C(=O)Nc2ccc(-c3cc(C(F)(F)F)nn3-c3ccccc3)cc2)c1`, the activation was 2.16%.

In the case of `COc1ccc(N2CCN(C(=O)CSCc3nc(-c4ccccc4Cl)oc3C)CC2)cc1`, the activation was 7.67%.

For the molecule `O=C(CCCCn1c(=O)c2ccccc2n(CC(=O)Nc2cccc(C(F)(F)F)c2)c1=O)NCc1ccc2c(c1)OCO2`, the activation was 4.77%.

Turning to `CCOc1ccccc1CNC(=O)c1ccc2c(c1)nc1n2CCC(C)C1` (stereo unspecified), the activation is -0.796%.

As for `COc1cccc(C(=O)NC2(C(F)(F)F)C(=O)Nc3c2c(=O)[nH]c(=O)n3-c2ccc(C)cc2)c1` (stereo unspecified), the activation is -0.234%.

On to `O=C(CSc1ncc(CO)n1Cc1ccc(F)cc1)NCc1ccco1`, for which the activation is 1.99%.

For `COc1ccc(-c2c(C)nn3c(N4CCC(C(=O)NCCC(C)C)CC4)cc(C)nc23)cc1OC`, the activation was 1.66%.

As for `CCOc1ccc(CNC(=O)C2CCCN(S(=O)(=O)N(CC)c3ccc(OCC)cc3)C2)cc1` (stereo unspecified), the activation is -0.432%.

In the case of `COc1cccc(C(=O)NC2=NC(c3ccc(N(C)C)cc3)CC(=O)N2)c1` (stereo unspecified), the activation is -0.763%.

Take `Cc1ccc(NC(=O)Cc2ccc(NC(=O)N3CCCCc4ccccc43)cc2)cc1`: the activation is 4.12%.

For the molecule `COc1cccc(C(=O)NC(=O)Nc2nc(C)cc(C(F)(F)F)n2)c1`, the activation was 2.89%.

As for `CCCn1c2ccccc2c2cnn(CC(=O)N(C)c3ccccc3CC)c(=O)c21`, the activation was 0.732%.

As for `COc1ccc(S(=O)(=O)NCCSc2nnnn2-c2ccccc2)cc1`, the activation was 2.54%.

As to `CCOc1ccc(CN2CCN(Cc3c[nH]c4ccccc34)CC2)cc1`, the activation was 33.4% (active).

Regarding `Cc1cccc(N2CCN(C(=O)CCSCc3ccccc3F)CC2)c1C`, the activation was 1.3%.

Consider `CN(C)c1ccc(/C=C2\NC(=S)N(Cc3ccccc3)C2=O)cc1`, for which the activation is 203% (active).

In the case of `COc1cc(CNCCSc2nnnn2C)ccc1OCc1ccc(Cl)cc1Cl`, the activation is 48.2% (active).

For the molecule `Cc1cccc(C(=O)Nc2ccc(-c3nc4ncccc4o3)cc2C)c1`, the activation was 0.768%.

Regarding `C=CCOc1ccc(/C=C/C(=O)OCC(=O)NC(C)c2ccc(F)cc2)cc1` (stereo unspecified), the activation is 7.04%.

Turning to `Cc1ccccc1CNC(=O)Cn1c(C)c2cnn(-c3ccccc3)c(=O)c2c1C`, the activation is 3.52%.

Take `CCN1C(=O)c2ccccc2Sc2ccc(NC(=O)Cc3ccc(OC)cc3)cc21`: the activation was 8.31%.

Take `Cc1ccc(-c2noc(CSc3nnnn3-c3ccccc3)n2)cc1`: the activation was 45.5% (active).

In the case of `CCOC(=O)C1CCN(S(=O)(=O)c2c(C)noc2C)CC1`, the activation is 0.879%.

Consider `CCSC1=NCCN1C(=O)c1ccc(S(=O)(=O)N(CC)CC)cc1`, for which the activation was 1.17%.

Take `CCOC(=O)c1ccc(CSc2nnc3cc(C)c4ccccc4n23)cc1`: the activation is 4.34%.

In the case of `O=C(NC1CC(=O)N(c2ccccc2)C1)c1ccco1` (stereo unspecified), the activation is 2.23%.

`Cc1c(-c2nsc(NC(=O)c3cccc(Cl)c3)n2)nnn1-c1ccccc1C(F)(F)F`: the activation is 6.51%.

As for `COCCNC(=O)c1ccc2c(c1)N(Cc1cccc(Cl)c1)C(=O)c1ccccc1S2(=O)=O`, the activation was 4.3%.

In the case of `O=C(N/N=C/C=C/c1ccco1)c1cccs1`, the activation was 2.91%.

Regarding `CCc1ccc(NC(=O)Cn2c(=O)n(CCC(=O)NCc3ccc4c(c3)OCO4)c(=O)c3ccccc32)cc1`, the activation was -0.957%.

Regarding `Nc1nonc1-n1nnc(C(=O)N/N=C/c2ccc(Cl)cc2)c1-c1ccc2c(c1)OCO2`, the activation was 94.3% (active).

As for `CC1CCCN(c2cc3c(cc2F)c(=O)c(S(=O)(=O)c2cccc(Cl)c2)cn3Cc2ccccc2)C1` (stereo unspecified), the activation is -0.839%.

For the molecule `CCOc1ccc(C(=O)Nc2nccs2)cc1[N+](=O)[O-]`, the activation is 6.87%.

On to `CSc1ccc(CCNC(=O)c2ccc3c(c2)nc2n3CCOC2)cc1`, for which the activation is 0.926%.

Regarding `CCSc1nsc(NC(=O)Nc2cccc(C(C)=O)c2)n1`, the activation was 29.4%.

With `CC1(c2ccc(Cl)cc2Cl)NC(=O)N(CC(=O)Nc2cccnc2Cl)C1=O` (stereo unspecified), the activation is 3.86%.

In the case of `CCOC(=O)c1cc2c(=O)n3ccccc3nc2n(CCCOC)c1=NC(=O)C(C)Oc1ccccc1` (stereo unspecified), the activation was -0.224%.

In the case of `Cc1ccc(OCCNC(=O)CCNS(=O)(=O)c2ccc(Br)cc2)cc1`, the activation is 74% (active).

Regarding `COc1ccc(Cn2ccc3nc(C)c(C(=O)Nc4ccc(C)c(F)c4)cc3c2=O)cc1`, the activation is 2.43%.

Consider `CCOC(=O)/C(C#N)=C/c1ccc(N2CCCCC2)cc1`, for which the activation is 68.9% (active).

For the molecule `Cc1ccc2ccc3c(c2n1)NS(=O)(=O)c1ccccc1-3`, the activation is -0.466%.

Turning to `COc1cc(OC)cc(C(=O)Nc2cc3nn(-c4ccccc4)nc3cc2Cl)c1`, the activation is 0.0669%.

With `Cc1cccc(-n2cc(CN3CCN(C(=O)c4ncn[nH]4)CC3)c(-c3cccc(F)c3)n2)c1`, the activation was 1.07%.

Consider `CCOc1ccccc1NC(=O)C1=C(C)Nc2ncnn2C1c1ccc(NC(C)=O)cc1` (stereo unspecified), for which the activation was 1.04%.

As for `Cc1cccc(CN2CCC(CNC(=O)Nc3ccc(F)c(Cl)c3)CC2)c1`, the activation was 42.5% (active).

For the molecule `CCOc1ccc(-n2c(SCC(=O)NCc3ccccc3)nc3n[nH]c(C)c3c2=N)cc1`, the activation is 1.25%.

As for `Cc1ccc(C(=O)N/C(=C/c2ccco2)C(=O)NCCc2c[nH]c3ccccc23)cc1C`, the activation is 2.88%.

For `CC(C)OCCCn1c(SCC(=O)c2ccccc2)nc2c(sc3ccccc32)c1=O`, the activation is -1.31%.

Turning to `CCc1ccc(NC(=O)C2CCCN2S(=O)(=O)c2ccc3nc(-c4ccccc4)[nH]c3c2)cc1` (stereo unspecified), the activation is 0.736%.

Turning to `NC(=O)C1=C[C@@H](c2csc3ccccc23)C[C@@H](OCc2ccc(CO)cc2)O1`, the activation was 11.8%.

For `Cc1ccc(S(=O)(=O)NC(N)=NCCC[C@@H](NC(=O)CNC(=O)c2ccccc2)C(=O)Nc2cc(C(F)(F)F)ccc2Cl)cc1`, the activation is 4.3%.

`CN1CCN(C2(CNC(=O)COc3ccc(C(C)(C)C)cc3)CCCCC2)CC1`: the activation is 42.8% (active).

`O=C(CCc1ccccc1)Nc1ncc([N+](=O)[O-])s1`: the activation was 30.3% (active).

As to `COc1cccc2cc(-c3nc(Cl)c4c5c(sc4n3)CC(C)CC5)c(=O)oc12` (stereo unspecified), the activation is -0.914%.

The values are drawn from PubChem BioAssay AID504660 (National Center for Advancing Translational Sciences (NCATS), 2011).
